# IDE inh: human IDE inhibitors in live cells, primary screen, fluorescence polarization, HEK cells, FAbetaB substrate. Insulin-degrading enzyme (Homo sapiens), P14735. FAbetaB cleavage. inhibition, % at 5.59 µM. actives 0.41% (n = 320,000). AID 434962, 2010;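 active means percent inhibition above the average of all tested compounds plus 3 SD, set per screening campaign, cut at about 16% in these data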;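 further: IDE supplied by intact live HEK cells; FP after avidin binding of uncleaved biotin substrate so inhibition keeps polarization high; 0% = DMSO wells and 100% = 60 µM reference IDE inhibitor Ii1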
# PP5 inh: PP5 phosphatase inhibitors, primary screen, biochemical, fluorescence | Serine/threonine-protein phosphatase 5 (Homo sapiens), P53041 | purified PP5c, OMFP substrate fluorescence | inhibition, % at 6.7 µM | actives 0.18% (n = 320,000) | AID 1987, 2009;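 active means inhibition above the campaign's mean inhibition across all tested compounds plus 3 SD, cut at about 9.5% in these data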;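 further: 0% = DMSO only and 100% = 100 µM cantharidin control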
# Target sequence (P53041 whole entry, looked up): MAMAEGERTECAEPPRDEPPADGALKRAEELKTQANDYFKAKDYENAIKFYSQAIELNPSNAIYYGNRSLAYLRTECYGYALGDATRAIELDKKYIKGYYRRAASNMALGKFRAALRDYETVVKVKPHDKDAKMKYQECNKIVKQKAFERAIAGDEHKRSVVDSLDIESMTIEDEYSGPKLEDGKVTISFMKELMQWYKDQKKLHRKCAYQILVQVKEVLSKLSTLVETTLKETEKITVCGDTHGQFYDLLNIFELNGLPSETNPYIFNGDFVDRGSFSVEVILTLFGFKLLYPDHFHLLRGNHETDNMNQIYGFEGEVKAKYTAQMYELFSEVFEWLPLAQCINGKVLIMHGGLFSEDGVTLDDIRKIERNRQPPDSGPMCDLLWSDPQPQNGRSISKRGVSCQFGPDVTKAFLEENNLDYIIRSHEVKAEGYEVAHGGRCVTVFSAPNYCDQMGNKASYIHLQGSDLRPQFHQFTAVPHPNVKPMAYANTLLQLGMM
# IDE cell activ: human IDE activators in live cells, primary screen, fluorescence polarization, HEK cells, FAbeta-B substrate. Insulin-degrading enzyme (Homo sapiens), P14735. FAbeta-B cleavage; 0% vehicle, 100% cell-free pure enzyme wells. activation, % at 5.96 µM. actives 0.073% (n = 340,000). AID 493087, 2011;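 active means activation above the mean of all tested compounds plus 3 SD, set per screening campaign, cut at about 17% in these data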
# Granule exo inh: LAMP-1 surface exposure blockers, TALL-104 cells – cell-based, flow cytometry, MLPCN library, primary screen | TALL-104 LAMP-1 surface exposure; cells stimulated with thapsigargin and PMA | inhibition, % at 10 µM | actives 0.66% (n = 360,000) | AID 651702, 2012;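 active means inhibition above about 55%, limit read from the data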
# PP1 counter: PP1-alpha phosphatase inhibitors, primary screen, counter-screen for PP5 inhibitor project, biochemical, fluorescence, OMFP substrate, single point; Serine/threonine-protein phosphatase PP1-alpha catalytic subunit (Homo sapiens), P62136; purified PP1alpha; inhibition, % at 6.7 µM; actives 0.9% (n = 320,000); AID 2235, 2010;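 active means inhibition above the mean inhibition of all tested compounds plus 3 SD, computed separately for each screening campaign, cut at about 15% in these data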
# SKKanGAS inh: S. pyogenes SKKanGAS growth inhibitors in kanamycin, primary screen, streptokinase expression inhibitor project, SKKanGAS strain, BacTiter-Glo luminescence | actives 1.3% (n = 300,000) | 6 h | inhibition, % at 7.5 µM;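 active means mean replicate score, as percent of positive control median, at least 50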;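 further: strain carries kanamycin resistance gene driven by streptokinase promoter and grows in 40 µg/ml kanamycin; loss of luminescence reflects streptokinase promoter inhibition or plain growth inhibition; 0% = median of DMSO wells and 100% = positive control at its reference dose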
# The depositor's hits bear a star; / = no result shown. Sampled rows, rich in hits. Any-hit rate of the full collection: about 2.8%.
SMILES,IDE inh,PP5 inh,IDE cell activ,Granule exo inh,PP1 counter,SKKanGAS inh
COC(=O)[C@]1(Cc2ccccc2)N[C@H](CN(C)C(=O)c2ccc(F)cc2)[C@@H]2C(=O)N(C)C(=O)[C@@H]21,0,/,2,-3,/,/
O=c1cc(N2CCCCC2)c(-c2ccccc2)nn1Cc1ccc(F)cc1,2,3,2,-5,2,17
O=C(/C=C/c1cccs1)NC(=S)NNC(=O)c1ccccc1O,-4,3,1,0,2,79*
CCc1nc2c(OCCC3CCCCC3)cccn2c1N(C)C(=O)c1ccc(OC)cc1,/,/,/,-1,/,/
COc1ccc2sc(N(CCCN(C)C)C(=O)c3ccc(S(=O)(=O)N4CCCC4)cc3)nc2c1,-2,2,1,4,0,2
O=C(c1ccc(Cl)cc1)N1CCN(c2ccnc3cc(Cl)ccc23)CC1,/,/,-25,-1,/,-4
CC(=O)c1ccc(CC2SC(N)=NC2=O)cc1 (centres undefined),-6,-3,1,-1,16*,0
CC(/C=C1\SC(=S)N(CCCC(=O)Nc2ccc(C(=O)O)c(O)c2)C1=O)=C\c1ccccc1,-5,1,/,/,17*,100*
CN(C[C@H](Cc1ccccc1)N(C[C@H](Cc1cccc2ccccc12)N(CCc1ccccc1)N=O)N=O)N=O,2,4,3,-3,16*,2
CCC(=O)Nc1ccc(-c2ccc(NC(=O)CC)c(OC)c2)cc1OC,3,-2,9,-2,3,-11
CN(C)CCCn1c(SCC(=O)Nc2nc(-c3cccc(Br)c3)cs2)nc2ccccc2c1=O,3,3,6,44,9,97*
Cc1ccc(S(=O)(=O)N2CCC(=O)N([C@H](COCc3ccc(Cl)cc3)Cc3ccccc3)CC2)cc1,/,/,/,-3,/,/
Cc1noc(C)c1NC(=O)N(C)C[C@H]1Oc2ccc(NC(=O)Cn3cnnn3)cc2C(=O)N([C@H](C)CO)C[C@@H]1C,-1,/,-4,1,/,/
O=C(O)CCc1nnc(SCC(=O)Nc2cccc(C(F)(F)F)c2)[nH]c1=O,-5,2,-1,-1,-1,0
CCOc1ccc(/C=C/[N+](=O)[O-])c2ccccc12,10,0,-13,102*,1,3
Cc1nc(N2CCC(C)CC2)c2c(C)c(C(=O)Nc3ccc(C(F)(F)F)cc3)sc2n1,-5,2,8,-1,-5,75*
O=C(COc1ccccc1)Nc1cccc(-c2nn[nH]n2)c1,-4,0,0,13,1,9
CCCCN(C(=O)CSc1n[nH]c(-c2ccc(C)cc2)n1)c1c(N)n(CCCC)c(=O)[nH]c1=O,9,-1,1,-11,-5,-1
COc1ccc(C2C(C(C)=O)=C(C)N=c3s/c(=C\c4ccco4)c(=O)n32)c(OC)c1 (centres undefined),5,4,-3,0,1,8
CCOC(=O)CC/C(=N\NC(N)=O)c1ccc(OC)c(Cl)c1,0,-2,-3,32,1,1
CCCOc1cccc(C2C(C(=O)c3cc4ccccc4o3)=C(O)C(=O)N2c2cc(C)on2)c1 (centres undefined),-3,4,6,12,26*,-4
CC(C)CN=c1cc(-c2ccccc2)oc2ccc(Cl)cc12,5,2,1,14,17*,18
COCCCn1c(N)c(-c2nc3ccccc3n2C)c2nc3ccccc3nc21,9,4,-2,-4,3,9
CNC1=C(N(C(C)=O)c2ccc(Br)cc2)C(=O)c2ccccc2C1=O,1,4,2,-2,4,57*
CC(C)(C)OC(=O)NCCCC[C@H](NC(=O)c1[nH]cnc1C(=O)N[C@@H](Cc1ccccc1)C(=O)OC(C)(C)C)C(=O)OC(C)(C)C,1,9,4,17,15*,38
COc1ccc(-c2csc(C(C)(O)c3ccc(F)c(F)c3)n2)cc1 (centres undefined),/,/,/,-11,/,/
O=C(CNc1cccc([N+](=O)[O-])c1)N/N=C/c1ccc([N+](=O)[O-])o1,3,3,7,-1,-2,4
